Data: the supplement of paper PMC8728848
This is one part of a sample in which the strongest signals are shown more often than they occur.

Assays:
Experiment in all cases: glycan array binding signal (z-score within array); higher = stronger binding
Conditions in all cases: glycan notation: IUPAC condensed, linker removed
[1] = target: Fuc(a1-2)Gal(b1-3)GalNAc(b1-3)Gal
Outline: (§1)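 From the Consortium for Functional Glycomics database, 3228 arrays were curated, keeping only those whose protein sequence was available. Binding is given as a within-array Z-score averaged across arrays sharing a protein sequence and across linkers. Negative Z-scores can be read as non-binding.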

[2] = target: Fuc(a1-2)Gal(b1-3)GlcNAc(b1-3)[Neu5Ac(a2-6)Gal(b1-4)GlcNAc(b1-6)]Gal(b1-4)Glc
Outline: as §1

[3] = target: Fuc(a1-2)[GalNAc(a1-3)]Gal(b1-3)GlcNAc(b1-2)Man(a1-3)[Fuc(a1-2)[GalNAc(a1-3)]Gal(b1-3)GlcNAc(b1-2)Man(a1-6)]Man(b1-4)GlcNAc(b1-4)GlcNAc
Outline: as §1

[4] = target: Fuc(a1-2)[GalNAc(a1-4)]Gal(b1-4)GlcNAc
Outline: as §1

[5] = target: Fuc(a1-3)[Gal(b1-4)]GlcNAc(b1-2)Man(a1-3)[Fuc(a1-3)[Gal(b1-4)]GlcNAc(b1-2)Man(a1-6)]Man(b1-4)GlcNAc(b1-4)[Fuc(a1-6)]GlcNAc
Outline: as §1

[6] = target: Fuc(a1-3)[Gal(b1-4)]GlcNAc(b1-3)GalNAc
Outline: as §1

Gal(a1-2)Gal = target: Gal(a1-2)Gal
Outline: as §1

Gal(a1-3)Gal(b1-3)GlcNAc = target: Gal(a1-3)Gal(b1-3)GlcNAc
Outline: as §1

[7] = target: Gal(a1-3)Gal(b1-3)[Fuc(a1-4)]GlcNAc(b1-2)Man(a1-3)[Gal(a1-3)Gal(b1-3)[Fuc(a1-4)]GlcNAc(b1-2)Man(a1-6)]Man(b1-4)GlcNAc(b1-4)GlcNAc
Outline: as §1

[8] = target: Gal(a1-3)Gal(b1-4)GlcNAc(b1-2)Man
Outline: as §1

[9] = target: Gal(a1-3)[Gal(a1-4)]Gal(b1-4)GlcNAc
Outline: as §1

Gal(b1-2)Gal = target: Gal(b1-2)Gal
Outline: as §1

Gal(b1-3)Gal = target: Gal(b1-3)Gal
Outline: as §1

[10] = target: Gal(b1-3)GlcNAc(b1-2)Man(a1-3)[GlcNAc(b1-4)][Gal(b1-3)GlcNAc(b1-2)Man(a1-6)]Man(b1-4)GlcNAc(b1-4)GlcNAc
Outline: as §1

[11] = target: Gal(b1-3)GlcNAc(b1-3)Gal(b1-4)[Fuc(a1-3)]GlcNAc
Outline: as §1

[12] = target: Gal(b1-3)[Fuc(a1-4)]GlcNAc(b1-2)Man
Outline: as §1

[13] = target: Gal(b1-3)[Fuc(a1-4)]GlcNAc(b1-2)Man(a1-3)[Gal(b1-3)[Fuc(a1-4)]GlcNAc(b1-2)Man(a1-6)]Man(b1-4)GlcNAc(b1-4)[Fuc(a1-6)]GlcNAc
Outline: as §1

Gal(b1-4)Gal = target: Gal(b1-4)Gal
Outline: as §1

[14] = target: Gal(b1-4)GlcNAc(b1-3)Gal(b1-4)GlcNAc(b1-3)Gal(b1-4)GlcNAc
Outline: as §1

[15] = target: Gal(b1-4)GlcNAc(b1-3)Gal(b1-4)GlcNAc(b1-3)Gal(b1-4)GlcNAc(b1-3)Gal(b1-4)GlcNAc(b1-2)Man(a1-3)[Gal(b1-4)GlcNAc(b1-3)Gal(b1-4)GlcNAc(b1-3)Gal(b1-4)GlcNAc(b1-3)Gal(b1-4)GlcNAc(b1-2)Man(a1-6)]Man(b1-4)GlcNAc(b1-4)[Fuc(a1-6)]GlcNAc
Outline: as §1

[16] = target: Gal(b1-4)GlcNAc(b1-3)Gal(b1-4)GlcNAc(b1-3)[Gal(b1-4)GlcNAc(b1-3)Gal(b1-4)GlcNAc(b1-6)]GalNAc
Outline: as §1

[17] = target: Gal(b1-4)GlcNAc(b1-3)Gal(b1-4)[Fuc(a1-3)]GlcNAc(b1-3)Gal(b1-4)[Fuc(a1-3)]GlcNAc
Outline: as §1

Gal3S(b1-4)Glc = target: Gal3S(b1-4)Glc
Outline: as §1

[18] = target: Gal3S(b1-4)[Fuc(a1-3)]GlcNAc6S
Outline: as §1

Gal3S6S(b1-4)GlcNAc = target: Gal3S6S(b1-4)GlcNAc
Outline: as §1

Gal4S6S(b1-4)GlcNAc = target: Gal4S6S(b1-4)GlcNAc
Outline: as §1

Gal6S(b1-4)GlcNAc6S = target: Gal6S(b1-4)GlcNAc6S
Outline: as §1

[19] = target: GalNAc(a1-3)GalNAc(b1-3)Gal(a1-4)Gal(b1-4)GlcNAc
Outline: as §1

GalNAc(b1-4)GlcNAc6S = target: GalNAc(b1-4)GlcNAc6S
Outline: as §1

GlcA(b1-6)Gal = target: GlcA(b1-6)Gal
Outline: as §1

B1: Arath Fbox LD (Arabidopsis thaliana) (protein)
chain: EFSVWLEKASGKRCLMLSAMNLSIIWGDNPQYWQWIPIPESRFEKVAKLRDVCWFEIRGRTNTRVLSPRTRYSAYIVFKGVDKCYGFQNVAIEAAVGVVGQEPSRRLICFSEAIRRGRRNVVKPKQREDGWMEIELGEFFNDGGIMDNDEIEMSALETKQLNRKCGLIIQGIEIRPAKILAAASFLEQKLISEEDLNSAVDHHHHHH
[1]
  glycan array binding signal (z-score): -0.344
[2]
  glycan array binding signal (z-score): -0.52
[3]
  glycan array binding signal (z-score): -0.597
[4]
  glycan array binding signal (z-score): 0.47
[5]
  glycan array binding signal (z-score): 2.04
[6]
  glycan array binding signal (z-score): -0.455
Gal(a1-2)Gal
  glycan array binding signal (z-score): -0.171
Gal(a1-3)Gal(b1-3)GlcNAc
  glycan array binding signal (z-score): 9.37
[7]
  glycan array binding signal (z-score): 2.84
[8]
  glycan array binding signal (z-score): -0.233
[9]
  glycan array binding signal (z-score): 1.55
Gal(b1-2)Gal
  glycan array binding signal (z-score): 2.67
Gal(b1-3)Gal
  glycan array binding signal (z-score): -0.517
[10]
  glycan array binding signal (z-score): -0.473
[11]
  glycan array binding signal (z-score): -0.574
[12]
  glycan array binding signal (z-score): 4.02
[13]
  glycan array binding signal (z-score): 2.55
Gal(b1-4)Gal
  glycan array binding signal (z-score): 1.31
[14]
  glycan array binding signal (z-score): 0.403
[15]
  glycan array binding signal (z-score): -0.558
[16]
  glycan array binding signal (z-score): -0.532
[17]
  glycan array binding signal (z-score): -0.413
Gal3S(b1-4)Glc
  glycan array binding signal (z-score): 4.4
[18]
  glycan array binding signal (z-score): 3.79
Gal3S6S(b1-4)GlcNAc
  glycan array binding signal (z-score): 2.51
Gal4S6S(b1-4)GlcNAc
  glycan array binding signal (z-score): -0.39
Gal6S(b1-4)GlcNAc6S
  glycan array binding signal (z-score): 0.739
[19]
  glycan array binding signal (z-score): -0.368
GalNAc(b1-4)GlcNAc6S
  glycan array binding signal (z-score): -0.574
GlcA(b1-6)Gal
  glycan array binding signal (z-score): 1.15
